Results taken from PubChem BioAssay AID1159580 (chemical genetic matrix, 2015).
Values joined by “and” are separate entries in the source; they are usually repeats but may differ in a detail not shown here. Equal entries are not always repeated. The campaign covered roughly 5,500 compounds. About 2,000 (36%) were called active. Inconclusive results (about 18%) are left out. No stated cut-off is given here; in the data, active means normalized growth mostly below about 0.91 (no sharp cut-off); inconclusive means no clear call, values can overlap the other calls; inactive means mostly above about 0.92. This is one part of the list.

Experiment: chemical genetic growth profiling, strain panel (AID 1159580);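 further: tested at 20 µM; growth read once vehicle control cultures reached saturation at 30 °C; 1 = growth at the plate median or of vehicle wells; lower values mean less growth of the strain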
Settings: S. cerevisiae deletion strains, growth OD

Measured: normalized growth

CC(=O)Oc1cc(OC(C)=O)c2c(c1)O[C@H](c1ccc(OC(C)=O)c(OC(C)=O)c1)[C@@H](OC(C)=O)C2
inactive: locus YAL013W, strain DEP1, active compounds read low 1 | locus YAL021C, strain ccr4, active compounds read low 1 | locus YAL026C, strain drs2, active compounds read low 0.995 | locus YAL030W, strain snc1, active compounds read low 1 | locus YBL061C, strain skt5, active compounds read low 1 | locus YBR009C, strain hhf1, active compounds read low 1.02 | locus YBR021W, strain FUR4, active compounds read low 0.975 | locus YBR023C, strain chs3, active compounds read low 1 | locus YBR171W, strain sec66, active compounds read low 1 | locus YBR229C, strain ROT2, active compounds read low 0.992 | locus YBR231C, strain swc5, active compounds read low 0.99 | locus YBR279W, strain paf1, active compounds read low 1 | locus YCL011C, strain gbp2, active compounds read low 1 | locus YCL016C, strain dcc1, active compounds read low 1 | locus YCL029C, strain bik1, active compounds read low 0.965 | locus YCL061C, strain MRC1, active compounds read low 0.994 | locus YCL069W, strain vba3, active compounds read low 1 | locus YCR088W, strain abp1, active compounds read low 1 | locus YDL005C, strain med2, active compounds read low 1 | locus YDL035C, strain GPR1, active compounds read low 0.995 | locus YDL040C, strain nat1, active compounds read low 1 | locus YDL074C, strain BRE1, active compounds read low 0.99 | locus YDL101C, strain DUN1, active compounds read low 0.994 | locus YDL134C, strain PPH21, active compounds read low 1.04 | locus YDL185W, strain tfp1, active compounds read low 0.972 | locus YDL192W, strain arf1, active compounds read low 0.98 | locus YDR001C, strain nth1, active compounds read low 1 | locus YDR069C, strain doa4, active compounds read low 0.994 | locus YDR101C, strain arx1, active compounds read low 0.961 | locus YDR137W, strain rgp1, active compounds read low 1.02 | locus YDR159W, strain sac3, active compounds read low 0.999 | locus YDR162C, strain NBP2, active compounds read low 0.997 | locus YDR195W, strain ref2 0.966 | locus YDR297W, strain sur2, active compounds read low 1.01 | locus YDR318W, strain mcm21, active compounds read low 1.01 | locus YDR334W, strain swr1, active compounds read low 1 | locus YDR335W, strain msn5, active compounds read low 0.997 | locus YDR388W, active compounds read low 0.978 | locus YDR392W, strain spt3, active compounds read low 0.927 | locus YDR502C, strain sam2, active compounds read low 0.984 | locus YEL003W, strain gim4, active compounds read low 1 | locus YEL037C, strain rad23, active compounds read low 1 | locus YEL061C, strain CIN8 (second series), active compounds read low 0.998 | locus YEL061C, strain CIN8, active compounds read low 1 | locus YER015W, strain faa2, active compounds read low 0.995 | locus YER016W, strain bim1, active compounds read low 0.999 | locus YER110C, active compounds read low 0.97 | locus YER111C, strain swi4, active compounds read low 1 | locus YER155C, strain BEM2 (second series), active compounds read low 1 | locus YER155C, strain BEM2, active compounds read low 1 | locus YER167W, strain BCK2, active compounds read low 1 | locus YFR010W, strain ubp6, active compounds read low 1 | locus YGL078C, strain dbp3, active compounds read low 0.979 | locus YGL086W, strain mad1, active compounds read low 0.955 | locus YGL167C, strain pmr1, active compounds read low 1 | locus YGL173C, strain kem1, active compounds read low 1.01 | locus YGL227W, strain vid30, active compounds read low 0.993 | locus YGL240W, strain doc1, active compounds read low 1 | locus YGL248W, strain PDE1, active compounds read low 0.993 | locus YGL253W, strain hxk2, active compounds read low 0.997 | locus YGR078C, strain PAC10, active compounds read low 0.991 | locus YGR135W, strain pre9, active compounds read low 0.992 | locus YGR229C, strain SMI1, active compounds read low 0.992 | locus YGR252W, strain gcn5, active compounds read low 1.1 | locus YHR013C, strain ard1, active compounds read low 0.967 | locus YHR027C, strain rpn1, active compounds read low 1 | locus YHR030C, strain SLT2, active compounds read low 0.998 and 0.994 | locus YHR079C, strain IRE1 (second series), active compounds read low 0.98 | locus YHR079C, strain IRE1, active compounds read low 0.98 | locus YHR094C, strain hxt1, active compounds read low 0.985 | locus YHR129C, strain ARP1, active compounds read low 1 | locus YHR142W, strain chs7, active compounds read low 1.02 | locus YHR200W, strain rpn10, active compounds read low 0.982 | locus YIL066C, strain RNR3, active compounds read low 0.978 | locus YIL073C, strain SPO22, active compounds read low 1.01 | locus YIL125W, strain kgd1, active compounds read low 0.975 | locus YIR030C, strain dcg1, active compounds read low 0.982 | locus YJL092W, strain hpr5, active compounds read low 0.997 | locus YJL095W, strain BCK1 (second series), active compounds read low 1 | locus YJL095W, strain BCK1, active compounds read low 1.02 and 0.979 | locus YJL115W, strain asf1, active compounds read low 0.99 | locus YJL129C, strain trk1, active compounds read low 0.995 | locus YJL134W, strain LCB3, active compounds read low 0.997 | locus YJL154C, strain vps35, active compounds read low 0.997 | locus YJL164C, strain tpk1, active compounds read low 1 | locus YJL166W, strain qcr8, active compounds read low 1.01 | locus YJL168C, strain set2, active compounds read low 0.981 | locus YJL187C, strain SWE1 (second series), active compounds read low 0.985 | locus YJL187C, strain SWE1, active compounds read low 1 | locus YJR043C, strain POL32, active compounds read low 1.01
